Data taken from PubChem BioAssay.
Several values for one entry are separate records, joined by “and”; a condition that tells them apart may be missing. Equal values may be shown once. Where a structure was tested more than once in an assay, its records may differ in their call. Activity calls are given as the source filed them.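 Rule for the calls, unless noted: active = inhibition at or above 50% relative to wild type and mutant plate controls; inactive = inhibition below 50%.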

Tests used:
[1] = endothelial E-selectin expression blockers – imaging, HUVEC, immunofluorescence, MLSMR starter and 10KST1 sets, primary screen (AID 487;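 active = visually confirmed hit in the image check and inhibition above 20%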;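 for inhibition: signal is fraction of cell area covered by stained E-selectin grains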;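 for nuclei count: 100% = median nuclei count of all wells on the same plate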); details: HUVEC TNFalpha-induced E-selectin immunofluorescence imaging, at 2 µM; inhibition: stronger effect = higher value; nuclei count: measured here: cell number, toxicity
[2] = Primary imaging screen for DUSP6 inhibitors that restore phospho-Erk in transfected HeLa cells, chemical complementation (AID 609;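 active = compounds giving at least 50% inhibition in the cell-based MKP-3 phosphatase rescue imaging test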;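 for inhibition: phospho-Erk level distribution per well compared with pooled transfected vehicle control wells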); details: HeLa MKP-3 transfected, phospho-Erk imaging KS statistic, at 10 µM, cells stimulated with TPA for 15 min
[3] = target: Dual specificity protein phosphatase 6 (Homo sapiens) (UniProt Q16828); test: as above; details: HeLa MKP-3 transfected, phospho-Erk imaging KS statistic; at 10 µM; stronger effect = higher value; cells stimulated with TPA for 15 min
Dual specificity protein phosphatase 6 (Homo sapiens), sequence (Q16828 whole entry, looked up): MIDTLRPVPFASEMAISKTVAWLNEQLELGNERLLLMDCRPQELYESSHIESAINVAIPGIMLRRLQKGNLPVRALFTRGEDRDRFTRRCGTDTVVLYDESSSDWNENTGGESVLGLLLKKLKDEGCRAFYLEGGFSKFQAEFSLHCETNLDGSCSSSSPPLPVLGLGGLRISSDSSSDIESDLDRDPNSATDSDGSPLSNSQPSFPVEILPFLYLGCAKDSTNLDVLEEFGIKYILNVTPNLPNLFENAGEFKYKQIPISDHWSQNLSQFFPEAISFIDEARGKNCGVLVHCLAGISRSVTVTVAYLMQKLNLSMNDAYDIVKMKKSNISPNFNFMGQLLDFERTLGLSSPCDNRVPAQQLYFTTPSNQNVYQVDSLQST

[4] = target: Voltage-gated potassium channel subunit beta-2 (Rattus norvegicus) (UniProt P62483); test: inhibitors of rat Kvbeta2 reductase activity – biochemical, NADPH fluorescence, primary screen (AID 622;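 active = fluorescence slope higher than the sample average by over 3 SD, cut at about -0.22 in these data, passing the limit was not always enough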;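 note: slope of raw intensity against log time taken from 70 to 1610 s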); details: recombinant KvBeta, 4-cyanobenzaldehyde reduction, at 10 µM, stronger effect = higher value
Voltage-gated potassium channel subunit beta-2 (Rattus norvegicus), sequence (P62483 whole entry, looked up): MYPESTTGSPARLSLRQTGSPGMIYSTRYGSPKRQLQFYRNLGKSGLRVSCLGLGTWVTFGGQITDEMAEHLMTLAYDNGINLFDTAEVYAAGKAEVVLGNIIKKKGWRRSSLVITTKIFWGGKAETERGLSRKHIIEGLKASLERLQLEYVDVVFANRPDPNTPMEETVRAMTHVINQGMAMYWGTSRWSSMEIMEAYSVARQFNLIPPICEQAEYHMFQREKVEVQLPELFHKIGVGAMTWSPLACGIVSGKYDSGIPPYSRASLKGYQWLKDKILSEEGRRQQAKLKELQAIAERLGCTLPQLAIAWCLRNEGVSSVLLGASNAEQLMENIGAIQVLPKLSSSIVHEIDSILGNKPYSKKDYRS

[5] = target: Voltage-gated potassium channel subunit beta-2 (Rattus norvegicus) (UniProt P62483); test: enhancers of rat Kvbeta2 NADPH turnover – biochemical, NADPH fluorescence, primary screen (AID 623;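 active = NADPH fluorescence slope more negative than the mean of all samples by about 3 SD, 99.7% confidence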;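 note: fluorescence intensity change per second fitted from 20 to 320 s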); details: Recombinant KvBeta, NADPH fluorescence decrease slope, 10 min; at 10 µM; stronger effect = lower value
[6] = target: Muscarinic acetylcholine receptor M4 (Homo sapiens) (UniProt P08173); test: M4-linked GIRK flux change, two-sided – cell-based, HEK293 M4/GIRK, thallium flux, BTC-AM, M4 allosteric agonist project, primary screen (AID 625;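 active = fluorescence slope after compound addition differing from the mean of all tested samples at 99.7% confidence, mostly higher but some lower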;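 note: thallium influx through GIRK channels coupled to M4 in HEK293 cells with BTC-AM dye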); details: at 10 µM, actives lie on both sides
Muscarinic acetylcholine receptor M4 (Homo sapiens), sequence (P08173 whole entry, looked up): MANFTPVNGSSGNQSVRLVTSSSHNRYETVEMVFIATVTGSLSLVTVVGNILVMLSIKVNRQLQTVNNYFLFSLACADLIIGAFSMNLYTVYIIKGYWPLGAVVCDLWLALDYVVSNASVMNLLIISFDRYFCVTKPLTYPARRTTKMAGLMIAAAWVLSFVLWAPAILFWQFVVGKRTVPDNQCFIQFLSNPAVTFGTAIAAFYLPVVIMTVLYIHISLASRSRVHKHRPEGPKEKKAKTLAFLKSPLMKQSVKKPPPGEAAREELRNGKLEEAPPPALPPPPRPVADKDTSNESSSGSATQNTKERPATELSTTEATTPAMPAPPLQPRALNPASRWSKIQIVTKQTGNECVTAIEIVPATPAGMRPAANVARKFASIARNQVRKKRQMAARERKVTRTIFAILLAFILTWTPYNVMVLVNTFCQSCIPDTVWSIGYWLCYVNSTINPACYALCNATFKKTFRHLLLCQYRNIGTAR

[7] = inhibitors of larval lipid processing in zebrafish, primary screen, whole organism, PED6 fluorescence, gall bladder and intestine (AID 686;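 active = a full or partial loss of lipid-probe fluorescence in the fish gall bladder, intestine or both, judged by eye; inactive = no fluorescence loss, or compound toxic to the fish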;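 note: larvae 5 to 7 days old with five fish per well; signal comes from phospholipase A2 cleavage of quenched PED6 carried via bile; overnight exposure to compound and PED6 before scoring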); details: Zebrafish larvae PED6 lipid processing, fluorescence scoring; screened at 20 µM (by protocol)
[8] = loss of swimming-algae plug formation – whole organism, Chlamydomonas reinhardtii, WT vs cilia-less mutant, absorbance, 96-well, primary screen (AID 463189); details: Chlamydomonas reinhardtii gravitaxis, OD600 absorbance, 2 days; at 10 µM; stronger effect = higher value;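 note: 0% = wild type cc124 cells in DMSO and 100% = ciliumless bld1 mutant cells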
[9] = target: Alpha-2C adrenergic receptor (Homo sapiens) (UniProt P18825); test: compounds altering alpha2C-coupled GIRK flux – cell-based, HEK293 alpha2C/GIRK1/2, thallium flux, primary screen (AID 624;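 active = fluorescence slope after compound addition differing from the mean of all screened samples at 99.7% confidence, in either direction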;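 note: slope of fluorescence ratio to pre-addition baseline per second over 15 to 24 s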); details: thallium flux BTC fluorescence, at 10 µM, actives lie on both sides
Alpha-2C adrenergic receptor (Homo sapiens), sequence (P18825 whole entry, looked up): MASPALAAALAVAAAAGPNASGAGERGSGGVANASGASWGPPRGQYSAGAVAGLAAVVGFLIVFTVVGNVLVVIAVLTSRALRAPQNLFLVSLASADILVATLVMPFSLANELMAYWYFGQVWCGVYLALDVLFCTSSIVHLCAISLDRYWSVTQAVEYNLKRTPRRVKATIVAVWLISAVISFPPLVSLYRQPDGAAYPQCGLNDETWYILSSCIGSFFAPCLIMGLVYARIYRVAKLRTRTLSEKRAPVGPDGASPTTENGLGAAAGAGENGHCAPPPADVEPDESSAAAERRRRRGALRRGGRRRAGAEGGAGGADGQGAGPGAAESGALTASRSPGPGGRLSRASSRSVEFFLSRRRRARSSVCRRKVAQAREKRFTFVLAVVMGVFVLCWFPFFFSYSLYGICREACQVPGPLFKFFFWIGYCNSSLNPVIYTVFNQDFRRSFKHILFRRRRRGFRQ

[10] = blockers of RIG-like receptor reporter activation – cell-based, Sendai virus stimulus, luciferase, 10K MLSCN set, TLR/RLR signaling modifier project, primary screen (AID 602276;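 active = inhibition at or above 50% at 10 µM; inactive = inhibition below 50%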;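 note: firefly luciferase from ISG56 promoter only with Renilla not read in this screen; 0% = Sendai virus plus DMSO and 100% = medium plus DMSO without virus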); details: HEK293 RL24 IRF3 luciferase reporter, at 10 µM, stronger effect = higher value
[11] = TLR3 IRF3 reporter activation blockers – cell-based, poly I:C stimulus, luciferase, 10K MLSCN set, primary screen (AID 602277;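 active = inhibition of the reporter signal at or above 50%; inactive = inhibition below 50%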); details: HEK293-TLR3 RL24 IRF3 luciferase reporter, at 10 µM, stronger effect = higher value
[12] = reduction of polyQ htt aggregates in cells – imaging, exon1htt(103Q)mCFP cells, high-content imaging, primary screen (AID 483;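 active = visual image review flags a hit and inhibition of aggregation exceeds 20%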;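 note: compound exposure lasted 3 days before fixation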;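 for nuclei count: percent of the per-plate median nuclei count of sample wells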); details: exon1htt(103Q)mCFP cell line, aggregate imaging, at 2 µM; inhibition of aggregation: stronger effect = higher value; nuclei count: measured here: cell count, toxicity
[13] = measured here: cell density z-score
[14] = measured here: nuclear c-Myc green intensity z-score
[15] = measured here: nuclear pErk red intensity z-score, stronger effect = higher value

| SMILES | inhibition [1] | nuclei count [1] [%] | z-score [2, 13] | z-score [2, 14] | z-score [2, 15] | inhibition [3] | fluorescence slope [4] | NADPH fluorescence slope [5] | fluorescence slope [6] | outcome [7] | inhibition [8] | slope [9] | inhibition [10] | inhibition [11] | inhibition of aggregation [12] | nuclei count [12] [%] |
| --- | --- | --- | --- | --- | --- | --- | --- | --- | --- | --- | --- | --- | --- | --- | --- | --- |
| Cc1cccc(OCC(=O)NCC(=O)n2nc(C)cc2C)c1 | -106% (inactive) | 146 | -0.336 | 0.0922 | 0.78 | -7.79% (inactive) | -0.413 (inactive) | -9.5e-06 (inactive) | 0.00436 (inactive) | inactive | 16.2% (inactive) |  |  |  |  |  |
| CCN(CC)CCNC(=O)c1ccc(N)cc1 | -57.1% (inactive) | 133 | 1.09 | -0.602 | -0.833 | 3.59% (inactive) | -0.52 (inactive) | -0.000102 (inactive) |  | inactive | 3.94% (inactive) and 1.02% (inactive) | 0.00563 (inactive) | -2.32% (inactive) | 3.63% (inactive) |  |  |
| Cc1nnc(NS(=O)(=O)c2ccc(N)cc2)s1 | -81.2% (inactive) | 125 | 0.0804 | 0.446 | 0.118 | 19% (inactive) | -0.526 (inactive) | -3.2e-05 (inactive) |  | inactive | -0.666% (inactive) | 0.00418 (inactive) | -4.22% (inactive) | -8.79% (inactive) |  |  |
| COC(=O)C1C(=O)NCC1c1ccccc1 (stereo not given) | 1.3% (inactive) | 81.1 | 5.99 | -1.76 | -1.15 | 49.5% (inactive) | -0.482 (inactive) | -4e-05 (inactive) | 0.00479 (inactive) | inactive | 31.4% (inactive) |  |  |  |  |  |
| CN(C)CCCN1c2ccccc2CCc2ccccc21 | -9.2% (inactive) | 128 | -0.894 | -0.347 | 2.03 | -12.3% (inactive) | -0.545 (inactive) | -3.3e-05 (inactive) |  | inactive | -3.09% (inactive) and 37.3% (inactive) | 0.00498 (inactive) | -11.2% (inactive) | 5.17% (inactive) |  |  |
| Fc1ccc(C(c2ccc(F)cc2)N2CCN(C/C=C/c3ccccc3)CC2)cc1 | -61.3% (inactive) | 124 | -0.381 | 1.96 | -1.06 | 23.4% (inactive) | -0.463 (inactive) | -6.2e-05 (inactive) |  | inactive; toxic | -8.15% (inactive) and 80.3% (active) | 0.00453 (inactive) | 10.5% (inactive) | 42.4% (inactive) |  |  |
| COc1cc2nc(N3CCN(C(=O)C4CCCO4)CC3)nc(N)c2cc1OC (stereo not given) | -29.4% (inactive) | 105 | 1.01 | -0.263 | -0.73 | 16.8% (inactive) |  |  |  | inactive | 3.5% (inactive) and -0.975% (inactive) |  | 16.1% (inactive) | 30.2% (inactive) | -7.9% (inactive) | 82 |
| C=C(Br)CN1CCN(CC(=C)Br)CC1 | -179% (inactive) | 175 | 2.33 | -0.834 | -0.983 | 17% (inactive) | -0.428 (inactive) | -2.9e-05 (inactive) | 0.00828 (inactive) | inactive | 5.24% (inactive) |  |  |  |  |  |
| Cc1cc(C)n(C(=O)CNC(=O)c2ccc3c(c2)OCCO3)n1 | -96.3% (inactive) | 162 | 1.78 | -0.668 | -1.28 | 18.9% (inactive) | -0.374 (inactive) | -5.5e-05 (inactive) | 0.00504 (inactive) | inactive | 12.4% (inactive) |  |  |  |  |  |
| COc1ccc(OCC(=O)OCCN(C)C)cc1 | -159% (inactive) | 170 | -1.95 | -1.2 | -0.272 | -10.6% (inactive) | -0.383 (inactive) | -2.2e-05 (inactive) |  | inactive | 6.76% (inactive) | 0.00493 (inactive) |  |  |  |  |
| CC1=NS(=O)(=O)c2cc(Cl)ccc2N1 | -68% (inactive) | 105 | 0.557 | 0.773 | -0.365 | 19.2% (inactive) | -0.43 (inactive) | -5.9e-05 (inactive) |  | inactive | -5.98% (inactive) and 10.3% (inactive) | 0.00504 (inactive) | 15.7% (inactive) | 41.7% (inactive) |  |  |
| C1CNCCNCCCNCCNC1 |  |  |  |  |  |  | -0.454 (inactive) | -6.6e-05 (inactive) |  | inactive | -15.9% (inactive) |  |  |  | 19.7% (inactive) | 100 |
| O=C(NCCO)C1(c2ccccc2)CCCC1 | -0.2% (inactive) | 87.4 | -1.49 | 2.28 | -1.5 | 20.8% (inactive) | -0.406 (inactive) | -8.2e-06 (inactive) | 0.00732 (inactive) | inactive | -4.89% (inactive) |  |  |  |  |  |
| O=P(Cc1nnco1)(c1ccccc1)c1ccccc1 | 0.9% (inactive) | 176 | 0.578 | -1.79 | 0.749 | -3.98% (inactive) | -0.431 (inactive) | -5.1e-05 (inactive) | 0.00527 (inactive) | inactive | -3.84% (inactive) |  |  |  |  |  |
